The panel holds about 83,000 compounds, 20% with a hit somewhere; the sample as a whole holds those more often.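 Values shown are percent growth following 48 h exposure of cells in 96-well plates to a single concentration of compound; below 10 was considered active.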 The source made the active and inactive calls.
Legend:
Assay in all cases: NCI-60 one-dose screen, 48 h (100 = growth as untreated, 0 = no growth, -100 = all killed)
Conditions in all cases: 10 µM unless noted
[1] = system: DU-145 prostate
[2] = system: K-562 leukemia
[3] = system: MALME-3M melanoma
[4] = system: MDA-MB-231 breast
[5] = system: RXF 393 renal
[6] = system: SF-268 CNS
[7] = system: SF-295 CNS
[8] = system: SF-539 CNS
[9] = system: UACC-257 melanoma
[10] = system: M14 melanoma
[11] = system: HCT-15 colon
[12] = system: HT29 colon
[13] = system: SNB-75 CNS
[14] = system: SNB-19 CNS
[15] = system: U251 CNS
[16] = system: PC-3 prostate
[17] = system: SK-MEL-5 melanoma
[18] = system: UACC-62 melanoma
[19] = system: LOX IMVI melanoma
[20] = system: SK-MEL-28 melanoma

Measured: growth

Fc1ccc(/C=N/n2c(-c3cc(Cl)cc(Cl)c3Cl)nn(CNc3ccc(Cl)nn3)c2=S)cc1
inactive: [1] 121% | [2] 85.8% | [3] 103% | [4] 83.3% | [5] 97% | [6] 105% | [7] 121% | [8] 97.6% | [9] 98.1% | [10] 85.6% | [11] 110% | [12] 103% | [13] 99.4% | [14] 101% | [15] 90% | [16] 86.7% | [17] 102% | [18] 86.7% | [19] 96.8% | [20] 108%

O=S(c1ccccc1)c1ccc2nnnn2n1 (stereo not given)
active: [2] -9.22%
inactive: [1] 105% | [3] 103% | [4] 104% | [5] 117% | [6] 97.1% | [7] 102% | [8] 102% | [9] 99.6% | [10] 99% | [11] 79.8% | [12] 92% | [13] 107% | [14] 107% | [15] 103% | [16] 96.6% | [17] 99.8% | [18] 98.6% | [19] 89.7% | [20] 105%

C/C(=N\N=C1/SCC(=O)N1c1ccccc1)c1ccco1
inactive: [1] 119% | [2] 96.4% | [3] 82.1% | [4] 93.2% | [5] 112% | [6] 91.6% | [7] 98.3% | [8] 118% | [9] 118% | [10] 176% | [11] 112% | [12] 136% | [13] 185% | [14] 113% | [15] 102% | [16] 94.7% | [17] 88.8% | [18] 122% | [19] 94.2% | [20] 112%

COc1cc(Nc2ncccc2C(=O)Nc2nc3ccc(F)cc3s2)cc(OC)c1OC
inactive: [1] 90.4% | [2] 97% | [3] 78.8% | [4] 71.4% | [5] 139% | [6] 90% | [7] 15.6% | [8] 92.9% | [9] 86.4% | [10] 19.1% | [11] 76.2% | [12] 79.1% | [13] 73.5% | [14] 89% | [15] 58.5% | [16] 39.2% | [17] 63.9% | [18] 24.4% | [19] 57.3% | [20] 84%

O=C1c2ccccc2OC=C(c2ccccc2)N1CCCCN1CCCCC1
inactive: [1] 48.6% | [2] 15.6% | [3] 67.8% | [4] 73.8% | [5] 95.7% | [6] 55.5% | [7] 79.3% | [8] 95.7% | [9] 66.7% | [10] 68% | [11] 86.2% | [12] 13.6% | [13] 76.1% | [14] 50.7% | [15] 30.3% | [16] 23.3% | [17] 84.5% | [18] 69.1% | [19] 54.5% | [20] 87.3%

Cc1ccc2c(c1)Nc1ccc(C)cc1C2(C)C
inactive: [1] 107% | [2] 97.4% | [3] 98.9% | [4] 114% | [5] 101% | [6] 105% | [7] 101% | [8] 95.7% | [9] 110% | [10] 98.2% | [11] 96% | [12] 79% | [13] 83.9% | [14] 115% | [15] 100% | [16] 90.6% | [17] 97.9% | [18] 100% | [19] 101% | [20] 105%

COc1ccc(NC(=O)Nc2ccc(-c3ccc(OC)c(OC)c3)nc2C)cc1
inactive: [1] 72.2% | [2] 73.2% | [3] 44.1% | [4] 40.5% | [5] 58.2% | [6] 59.2% | [7] 102% | [8] 70.6% | [9] 55.5% | [10] 72.1% | [11] 91.8% | [12] 68.8% | [13] 47.5% | [14] 71.5% | [15] 22.1% | [16] 81.4% | [17] 23% | [18] 59.9% | [19] 88.8% | [20] 86.8%

COc1cc(/C=C/C(=O)c2c(C)[n+]([O-])c3ccccc3[n+]2[O-])ccc1O
inactive: [1] 101% | [2] 85.2% | [3] 103% | [4] 81.5% | [5] 111% | [6] 95.5% | [7] 89.3% | [8] 100% | [9] 98.9% | [10] 103% | [11] 93.5% | [12] 161% | [13] 162% | [14] 111% | [15] 90.8% | [16] 90.6% | [17] 81.6% | [18] 110% | [19] 92.6% | [20] 117%

From PubChem BioAssay (NCI)
